Screen size: about 310,000 compounds; about 14,000 (4.5%) showed an effect of 50% or more. The effect is printed as a negative number. The full list was thinned out, with strong results kept by preference.
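Further: peak tail current of the secondary pulse compared with the same well before compound.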

The target in the experiment is human ether-à-go-go-related gene (hERG) potassium channel (human, UniProt Q12809). The experiment in a line: primary screen, population patch clamp on CHO cells stably expressing hERG; higher = less effect of the substance.
human ether-à-go-go-related gene (hERG) potassium channel, sequence (Q12809 whole entry, looked up): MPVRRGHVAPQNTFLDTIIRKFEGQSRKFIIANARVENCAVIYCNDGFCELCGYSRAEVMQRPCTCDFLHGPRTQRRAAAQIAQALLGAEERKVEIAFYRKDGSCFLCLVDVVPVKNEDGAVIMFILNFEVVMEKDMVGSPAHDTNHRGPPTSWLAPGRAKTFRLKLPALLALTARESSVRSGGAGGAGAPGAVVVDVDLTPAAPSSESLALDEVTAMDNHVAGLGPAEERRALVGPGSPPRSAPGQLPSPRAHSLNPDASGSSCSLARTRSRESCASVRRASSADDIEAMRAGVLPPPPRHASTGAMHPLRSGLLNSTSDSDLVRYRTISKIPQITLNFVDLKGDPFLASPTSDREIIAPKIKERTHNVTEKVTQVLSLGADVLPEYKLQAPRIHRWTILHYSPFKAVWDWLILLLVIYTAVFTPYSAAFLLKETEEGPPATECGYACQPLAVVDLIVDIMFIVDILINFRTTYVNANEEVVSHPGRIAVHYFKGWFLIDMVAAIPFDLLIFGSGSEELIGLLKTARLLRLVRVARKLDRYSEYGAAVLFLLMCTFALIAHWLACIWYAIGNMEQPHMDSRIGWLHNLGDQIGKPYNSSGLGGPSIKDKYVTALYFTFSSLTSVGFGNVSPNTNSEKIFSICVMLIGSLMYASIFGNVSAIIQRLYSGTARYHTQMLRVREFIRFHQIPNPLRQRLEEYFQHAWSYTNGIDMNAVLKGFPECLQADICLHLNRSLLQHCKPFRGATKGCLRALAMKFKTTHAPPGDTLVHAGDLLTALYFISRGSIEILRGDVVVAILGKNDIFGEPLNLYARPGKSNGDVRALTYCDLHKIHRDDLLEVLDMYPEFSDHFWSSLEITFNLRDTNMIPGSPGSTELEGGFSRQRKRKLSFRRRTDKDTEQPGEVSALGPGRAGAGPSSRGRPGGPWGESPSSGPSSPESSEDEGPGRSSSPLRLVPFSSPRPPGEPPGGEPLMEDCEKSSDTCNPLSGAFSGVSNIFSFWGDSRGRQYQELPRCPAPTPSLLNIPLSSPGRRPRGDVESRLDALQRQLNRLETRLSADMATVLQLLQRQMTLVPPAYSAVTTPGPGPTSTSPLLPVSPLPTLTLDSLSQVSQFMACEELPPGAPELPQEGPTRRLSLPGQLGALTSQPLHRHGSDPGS
As for `O=C(c1ccc(O)cc1)c1ccc(C(=O)O)c(C(=O)O)c1`, the “hERG current change (%, negative = inhibition) at 10uM” value is 23.2%.

With `CCC(CC)c1nnc(NC(=O)c2cccnc2SC)s1`, the “hERG current change (%, negative = inhibition) at 10uM” value was found to be 15.4%.

Consider `COc1ccc(CNCc2c(O)c(Cl)cc3c(C)c(C)c(=O)oc23)c(OC)c1.Cl`, for which the “hERG current change (%, negative = inhibition) at 10uM” value stood at -3.6%.

For `O=C(/C=C/c1cccc([N+](=O)[O-])c1)NCCSCc1cccc(Cl)c1`, the “hERG current change (%, negative = inhibition) at 10uM” value was -18.9%.

`Cc1cc(C)c(C#N)c(N2CCCC2)n1`: the “hERG current change (%, negative = inhibition) at 10uM” value was 5.67%.

For the compound `CCCCCCn1c(CN2CCN(Cc3ccccc3)CC2)nc2c1c(=O)n(C)c(=O)n2C`, the “hERG current change (%, negative = inhibition) at 10uM” value was -71.8%.

Turning to `Cc1ccc(S(=O)(=O)N2CCN(C(=O)c3c(-c4ccccc4)noc3C)CC2)cc1C`, the “hERG current change (%, negative = inhibition) at 10uM” value is 1.83%.

As to `CN1CC(C(=O)c2cccs2)C(c2ccc(Cl)cc2)C1` (stereo not drawn), the “hERG current change (%, negative = inhibition) at 10uM” value worked out at -49.2%.

`N=c1c(C(=O)NCC2CCCO2)cc2c(=O)n3ccccc3nc2n1C1CCCCC1` (stereo not drawn): the “hERG current change (%, negative = inhibition) at 10uM” value was -77.3%.

Regarding `CCOC(=O)C1(CC2CC2)CCN(Cc2ccc(O)c(Cl)c2)CC1`, the “hERG current change (%, negative = inhibition) at 10uM” value stood at -41.6%.

`CC(C)[C@H](NC(N)=O)C(=O)NCCc1ccc(Cl)cc1Cl`: the “hERG current change (%, negative = inhibition) at 10uM” value stood at -27%.

For the compound `Cc1ccc(S(=O)(=O)N(C)C)cc1NC(=O)CSc1nc2ccccc2[nH]1`, the “hERG current change (%, negative = inhibition) at 10uM” value is -29.4%.

As for `COc1cc(C2NC(=O)NC(c3ccccc3)=C2C(C)=O)ccc1OCC#N` (stereo not drawn), the “hERG current change (%, negative = inhibition) at 10uM” value is recorded as -8.43%.

Regarding `COc1ccc(-n2c(C)nc3sc4c(c3c2=O)CCCC4)cc1`, the “hERG current change (%, negative = inhibition) at 10uM” value was determined as -20.3%.

As for `CS(=O)(=O)N(CC(=O)NCc1ccc2c(c1)OCO2)c1ccccc1`, the “hERG current change (%, negative = inhibition) at 10uM” value is 6.97%.

As to `O=C1CS/C(=N\NC(=O)c2ccccc2)N1`, the “hERG current change (%, negative = inhibition) at 10uM” value was 15.6%.

As to `COc1ccc(NC(=O)COc2ccc(C)cc2)c([N+](=O)[O-])c1`, the “hERG current change (%, negative = inhibition) at 10uM” value was 7%.

For the compound `N#Cc1ccc(/C=N/NC(=O)c2cccc(S(=O)(=O)N3CCOCC3)c2)cc1`, the “hERG current change (%, negative = inhibition) at 10uM” value is given as 13.3%.

Regarding `Cc1ccc(C)c(S(=O)(=O)NCCCc2ccccc2)c1`, the “hERG current change (%, negative = inhibition) at 10uM” value is recorded as -1.65%.

Take `CCOC(=O)N1CCN(C(=O)CCn2c(=S)[nH]c3cc(OCC)c(OCC)cc3c2=O)CC1`: the “hERG current change (%, negative = inhibition) at 10uM” value is listed as -7.21%.

Consider `O=C(COC(=O)/C=C/c1cccc(F)c1)NC1CCCC1`, for which the “hERG current change (%, negative = inhibition) at 10uM” value was 4.41%.

With `CCN1CCN(CC(=O)c2c[nH]c3ccc(C)cc23)CC1`, the “hERG current change (%, negative = inhibition) at 10uM” value is reported as -4.16%.

Consider `O=C(CNC(=O)/C(=C\c1ccccc1)NC(=O)c1ccc(Br)cc1)OCc1ccccc1`, for which the “hERG current change (%, negative = inhibition) at 10uM” value is given as -69.1%.

In the case of `CCn1ccnc1CN(C)C(=O)C1CCC(=O)N(CCc2cccc(F)c2)C1` (stereo not drawn), the “hERG current change (%, negative = inhibition) at 10uM” value is reported as -50.7%.

For the compound `CCCCCCC(=O)N/N=C/c1ccc(Br)cc1`, the “hERG current change (%, negative = inhibition) at 10uM” value is listed as 1.25%.

In the case of `CCc1ccc2nc(N(CCCN(C)C)C(=O)c3ccc(S(=O)(=O)N(C)C4CCCCC4)cc3)sc2c1.Cl`, the “hERG current change (%, negative = inhibition) at 10uM” value turned out to be 8.35%.

`CN1CCN(C(=O)CC2(CC(=O)O)CCCC2)CC1.Cl`: the “hERG current change (%, negative = inhibition) at 10uM” value is reported as -1.66%.

On to `COc1ccc(N2CCN(CCCNC(=S)Nc3c(C)cccc3C)CC2)cc1`, for which the “hERG current change (%, negative = inhibition) at 10uM” value is recorded as -52.4%.

In the case of `CCCCCCCN1C(N(C)C)=NC[C@@H]1Cc1ccccc1`, the “hERG current change (%, negative = inhibition) at 10uM” value is given as -80.1%.

Regarding `CCc1cccc(C)c1NC(=O)C1CCCN1C(=O)NCc1ccccc1` (stereo not drawn), the “hERG current change (%, negative = inhibition) at 10uM” value is recorded as 18.4%.

With `Cc1c(C)n(Cc2ccccc2)c2ccc(C(=O)NCCN3CCOCC3)cc12`, the “hERG current change (%, negative = inhibition) at 10uM” value is -3.43%.

On to `Cc1ccc(S(=O)(=O)N(CC(=O)NCc2ccco2)Cc2ccc(F)cc2)cc1`, for which the “hERG current change (%, negative = inhibition) at 10uM” value was -67.1%.

For `COc1ccc(NC(=O)c2ccco2)c(OC)c1`, the “hERG current change (%, negative = inhibition) at 10uM” value was 16.9%.

For `Cc1ccc(S(=O)(=O)N2CCC(C(=O)NCCC3=CCCCC3)CC2)cc1C`, the “hERG current change (%, negative = inhibition) at 10uM” value was -11.6%.

For `CN1CCN(C(=O)c2ccc3c(c2)N(Cc2cccc(Cl)c2)C(=O)c2ccccc2S3(=O)=O)CC1`, the “hERG current change (%, negative = inhibition) at 10uM” value amounted to 10.8%.

For the compound `Nc1c(C(=O)OC2CCCCC2)c2nc3ccccc3nc2n1CC1CCCO1` (stereo not drawn), the “hERG current change (%, negative = inhibition) at 10uM” value is recorded as -63.7%.

`COC(=O)c1cnc(SCc2ccc([N+](=O)[O-])cc2)n1C`: the “hERG current change (%, negative = inhibition) at 10uM” value is -32%.

On to `CCOc1ccc2nc(SCC(=O)NCc3ccc4c(c3)OCO4)[nH]c2c1`, for which the “hERG current change (%, negative = inhibition) at 10uM” value was -24.2%.

On to `CC(C)(C)OC(=O)N1CCC(CNC(=O)c2cccs2)CC1`, for which the “hERG current change (%, negative = inhibition) at 10uM” value was 10.9%.

As for `CCOc1nc(Nc2ccc([N+](=O)[O-])cc2)nc(NC(C)(C)C)n1`, the “hERG current change (%, negative = inhibition) at 10uM” value was 12.2%.

Regarding `Cc1ccc(OCCNC(=O)Cc2ccc(S(=O)(=O)N3CCOCC3)s2)cc1`, the “hERG current change (%, negative = inhibition) at 10uM” value is -24%.

For the compound `Cc1cccc(NC(=O)[C@H](NC(=O)[C@@H]2Cc3ccccc3CN2)c2ccccc2)c1`, the “hERG current change (%, negative = inhibition) at 10uM” value is -54.4%.

Consider `OC(CSc1ccccc1Cl)CN1CCN(c2ccccc2F)CC1` (stereo not drawn), for which the “hERG current change (%, negative = inhibition) at 10uM” value is given as -30.7%.

As for `CN(C)c1ccc(CNn2cnnc2SCc2ccc(F)cc2)cc1`, the “hERG current change (%, negative = inhibition) at 10uM” value was -9.48%.

As for `O=C(c1ccc2ccccc2n1)N1CCN(c2ccccc2O)CC1`, the “hERG current change (%, negative = inhibition) at 10uM” value is -0.197%.
